The values below come from PubChem BioAssay (EPA / NIEHS).

A short description of test [1]: ATG_NF_kB_CIS: Attagene CIS-FACTORIAL HepG2 Assay for human Nuclear Factor Kappa B (NF-kB) (AID 2282991). The following applies: HepG2 Attagene cis-factorial NF-kB reporter mRNA; actives raise or lower the signal. In a few lines:
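Measures mRNA induction of an NF-kB-responsive cis-element reporter in HepG2 cells transfected with multiple reporter units, sampled 24 h post-dosing; quantified by fluorescence after RT-PCR and capillary electrophoresis, fitted for activation or inhibition against DMSO.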

Test [2] in a line: ATG_NRF2_ARE_CIS: Attagene CIS-FACTORIAL HepG2 Assay for human Nuclear Factor Erythroid 2 Related Factor 2 (NFR2) response to Antioxidant Response Elements (ARE) (AID 2282992). The following applies: HepG2 Attagene ARE/NRF2 reporter, transcription factor activity; actives raise or lower the signal. In a few lines: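 Endogenous transcription factor activity read out as reporter transcript levels (RT-PCR plus capillary electrophoresis, fluorescence) in transiently transfected HepG2 cells. Measured at 24 h after dosing; gain or loss of signal fitted versus DMSO.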

The nature of test [3]: ATG_Oct_MLP_CIS: Attagene CIS-FACTORIAL HepG2 Assay for human Octamer-Binding Transcription Factor (Oct) (AID 2282993). The note with it: HepG2 Attagene cis-factorial Oct reporter, mRNA; actives raise or lower the signal. In a few lines: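 Transient MRTU transfection of HepG2 → 24 h compound treatment → RNA isolation, reverse transcription, PCR → 6-FAM primer extension, HpaI digest → capillary electrophoresis. Activity fitted both directions against DMSO.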

For test [4], the target named is Cellular tumor antigen p53 (Homo sapiens) (UniProt P04637). The test can be described thus: ATG_p53_CIS: Attagene CIS-FACTORIAL HepG2 Assay for human p53 Transcription Factor (AID 2282994). The following applies: HepG2 p53 cis-element reporter, Attagene mRNA; actives raise or lower the signal. Put shortly:
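Endogenous p53 activity read in transiently transfected HepG2 from a cis-element-driven reporter transcript after 24 h exposure. RNA reverse-transcribed, PCR-amplified, fluorescently labelled and sized by capillary electrophoresis; gain or loss fitted against DMSO baseline.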

Test [5] in a line: BSK_3C_TissueFactor: BioMAP Diversity Plus: 3C Assay for Tissue Factor Biomarker Activity (AID 2282997). The following applies: BioMAP 3C HUVEC, tissue factor biomarker readout; actives raise or lower the signal. Put shortly:
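In this endothelial system, HUVEC are treated for 24 h and Tissue Factor is assessed by ELISA, normalised to DMSO.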

The nature of test [6]: BSK_3C_uPAR: BioMAP Diversity Plus: 3C Assay for Urokinase-type plasminogen activator receptor (uPAR) Biomarker Activity (AID 2282998). The note with it: BioMAP 3C HUVEC, uPAR biomarker ELISA; actives raise or lower the signal. Put shortly: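 ELISA readout of uPAR on human vascular endothelium (umbilical vein primary cells), taken 24 h after chemical dosing. Increases and decreases are both fitted relative to DMSO vehicle.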
For orientation: ELISA stands for enzyme-linked immunosorbent assay.

A short description of test [7]: BSK_3C_VCAM1: BioMAP Diversity Plus: 3C Assay for Vascular cell adhesion molecule 1 (VCAM1) Biomarker Activity (AID 2282999). The note with it: BioMAP 3C HUVEC, VCAM1 ELISA, cytokine-stimulated; actives raise or lower the signal. Put shortly: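 HUVEC primary cells, 24 h compound exposure; VCAM-1 by ELISA; gain/loss of signal fitted bidirectionally vs DMSO baseline.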

Test [8] can be described thus: BSK_4H_Eotaxin3: BioMAP Diversity Plus: 4H Assay for Eotaxin 3 Biomarker Activity (AID 2283000).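 For outcome: CCL26 protein level quantified by ELISA in parallel with SRB cytotoxicity check.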 The note with it: primary human endothelial cells (HUVEC); actives raise or lower the signal. Put shortly:
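ELISA quantitation of CCL26 (Eotaxin-3) protein from chemically dosed human vascular endothelial cells at 24 h; increases and decreases both scored relative to DMSO-treated baseline.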

For test [9], the target named is human Peroxisome Proliferator-activated Receptor alpha (PPARa), PPARA (gene 5465) (UniProt Q07869). The test can be described thus: ATG_PPARa_TRANS: Attagene TRANS-FACTORIAL HepG2 Assay for human Peroxisome Proliferator-activated Receptor alpha (PPARa) (AID 2283001; active = hit-call score of the fitted dose curve at least 0.9, where 1 is the maximum). In a few lines:
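Transient HepG2 transfection, GAL4-UAS reporters, NR-Gal4 chimeras; 24 h compound exposure. Readout: reporter transcripts by RT-PCR, 6-FAM primer extension, HpaI digest, capillary electrophoresis. Positive direction vs DMSO baseline.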

Read-out in test [10]: Intercellular Adhesion Molecule 1 (ICAM1), ICAM1 (gene 3383)
The test can be described thus: BSK_3C_ICAM1: BioMAP Diversity Plus: 3C Assay for Intercellular Adhesion Molecule 1 (ICAM1) Biomarker Activity (AID 2283003). The following applies: primary human endothelial cells (HUVEC); actives raise or lower the signal. Put shortly: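 ELISA read-out of ICAM-1; HUVEC (primary human), 3C system, 24 h post-dosing; bidirectional fit vs DMSO baseline.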

Test [11] can be described thus: BSK_3C_Proliferation: Cell Proliferation Assessment in the BioMAP Diversity Plus: 3C Assay (AID 2283006).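 For AC50: potency may reflect either rise or fall in cell number versus DMSO.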 The note with it: primary human endothelial cells (HUVEC). In a few lines: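 HUVEC, sub-confluent; 48 h chemical exposure; 10% TCA fix, 0.1% SRB stain, A560 total protein. Gain or loss of signal fitted both directions vs DMSO control.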
For test [12], the target named is Peroxisome proliferator-activated receptor gamma (Homo sapiens) (UniProt P37231). The test can be described thus: ATG_PPARg_TRANS: Attagene TRANS-FACTORIAL HepG2 Assay for human Peroxisome Proliferator-activated Receptor-gamma (PPARg) (AID 2283007; active = hit-call score of the fitted dose curve at least 0.9, where 1 is the maximum). In a few lines: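 Gain-of-signal endpoint relative to DMSO, derived from reporter mRNA levels quantified by RT-PCR and capillary electrophoresis. Cells were HepG2 transiently expressing a chimeric NR-Gal4 construct with GAL4-UAS reporters, exposed to chemicals for 24 h.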
Sequence of Peroxisome proliferator-activated receptor gamma (Homo sapiens) (P37231 whole entry, looked up, the tested form may be a part): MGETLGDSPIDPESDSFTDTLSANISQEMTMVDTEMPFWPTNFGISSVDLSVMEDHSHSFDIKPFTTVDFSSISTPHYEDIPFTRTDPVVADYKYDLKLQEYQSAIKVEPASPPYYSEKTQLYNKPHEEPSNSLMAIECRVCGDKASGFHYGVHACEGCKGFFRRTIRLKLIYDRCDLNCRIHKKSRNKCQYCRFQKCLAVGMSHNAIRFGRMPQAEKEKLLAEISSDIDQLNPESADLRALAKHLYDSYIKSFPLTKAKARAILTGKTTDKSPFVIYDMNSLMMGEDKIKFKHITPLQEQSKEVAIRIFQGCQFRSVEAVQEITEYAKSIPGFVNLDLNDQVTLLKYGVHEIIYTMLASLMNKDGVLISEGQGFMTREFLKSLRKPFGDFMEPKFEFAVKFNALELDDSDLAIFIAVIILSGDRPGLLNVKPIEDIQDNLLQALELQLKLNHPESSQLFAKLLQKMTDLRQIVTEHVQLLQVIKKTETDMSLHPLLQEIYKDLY

The target of test [13] is Nuclear receptor subfamily 1 group I member 2 (Homo sapiens) (UniProt O75469). The test can be described thus: ATG_PXR_TRANS: Attagene TRANS-FACTORIAL HepG2 Assay for human Pregnane X Receptor (PXR) (AID 2283008; active = hit-call score of the fitted dose curve at least 0.9, where 1 is the maximum). Put shortly:
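Transactivation by exogenous PXR–GAL4 fusion measured as reporter transcript induction after 24 h compound treatment of transfected human HepG2 cells. Read-out via RT-PCR and capillary electrophoresis of labelled fragments, fitted upward relative to DMSO.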

For test [14], the target named is Retinoic acid receptor RXR-alpha (Homo sapiens) (UniProt P19793). The test can be described thus: ATG_RXRa_TRANS: Attagene TRANS-FACTORIAL HepG2 Assay for human Retinoid X Receptor alpha (RXRa) (AID 2283012; active = hit-call score of the fitted dose curve at least 0.9, where 1 is the maximum). In a few lines: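 Read-out: fluorescent reporter-transcript fragments quantified by capillary electrophoresis after RT-PCR. Transiently transfected HepG2 cells carrying GAL4-UAS reporters and NR-GAL4 chimeras were exposed to chemical for 24 h; activity scored as increase over DMSO.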
Sequence of Retinoic acid receptor RXR-alpha (Homo sapiens) (P19793 whole entry, looked up, the tested form may be a part): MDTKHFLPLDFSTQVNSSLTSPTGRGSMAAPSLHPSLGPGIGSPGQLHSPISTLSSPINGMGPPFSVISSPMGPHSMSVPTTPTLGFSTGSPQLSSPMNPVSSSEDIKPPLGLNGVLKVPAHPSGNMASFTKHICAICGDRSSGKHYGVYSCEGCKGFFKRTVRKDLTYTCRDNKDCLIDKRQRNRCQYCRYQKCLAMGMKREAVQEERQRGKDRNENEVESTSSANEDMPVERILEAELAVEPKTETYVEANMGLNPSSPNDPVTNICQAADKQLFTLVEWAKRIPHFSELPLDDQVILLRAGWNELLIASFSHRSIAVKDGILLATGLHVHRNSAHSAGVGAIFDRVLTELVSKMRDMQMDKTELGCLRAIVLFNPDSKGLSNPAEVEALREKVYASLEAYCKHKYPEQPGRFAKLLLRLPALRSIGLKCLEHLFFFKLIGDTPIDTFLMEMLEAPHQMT

Test [15] addresses human Peroxisome Proliferator-activated Receptor delta (PPARd), PPARD (gene 5467) (UniProt Q03181). The test can be described thus: ATG_PPARd_TRANS: Attagene TRANS-FACTORIAL HepG2 Assay for human Peroxisome Proliferator-activated Receptor delta (PPARd) (AID 2283002; active = hit-call score of the fitted dose curve at least 0.9, where 1 is the maximum). Put shortly: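 HepG2 cells transiently transfected with GAL4-UAS multiplexed reporter units driven by exogenous chimeric NR-GAL4 proteins; 24 h compound exposure. Reporter mRNA measured by RT-PCR, 6-FAM primer extension, HpaI digestion and capillary electrophoresis; gain of signal fitted relative to DMSO.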

Test [16] concerns the target human Retinoic Acid Receptor beta (RARb), RARB (gene 5915) (UniProt P10826). The test can be described thus: ATG_RARb_TRANS: Attagene TRANS-FACTORIAL HepG2 Assay for human Retinoic Acid Receptor beta (AID 2283004; active = hit-call score of the fitted dose curve at least 0.9, where 1 is the maximum). Put shortly:
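Fluorescent capillary-electrophoresis detection of GAL4-UAS reporter mRNA defines the endpoint, with induction over DMSO-treated wells scored as activity. Transiently transfected human hepatoma HepG2 cells expressing exogenous NR–Gal4 proteins are exposed to test chemicals for 24 h.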

The target in test [17] is human Retinoic Acid Receptor gamma (RARg), RARG (gene 5916) (UniProt P13631). The test can be described thus: ATG_RARg_TRANS: Attagene TRANS-FACTORIAL HepG2 Assay for human Retinoic Acid Receptor gamma (RARg) (AID 2283009; active = hit-call score of the fitted dose curve at least 0.9, where 1 is the maximum). Put shortly:
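Readout: reporter transcript levels via RT-PCR, 6-FAM primer-extension labelling, HpaI digestion and capillary electrophoresis. Cells: HepG2 carrying transfected RARg-GAL4 chimera plus UAS reporter set. Dosing 24 h; DMSO negative control.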

The target in test [18] is human RAR-related Orphan Receptor beta (RORb), RORB (gene 6096) (UniProt Q92753). The test can be described thus: ATG_RORb_TRANS: Attagene TRANS-FACTORIAL HepG2 Assay for human RAR-related Orphan Receptor beta (RORb) (AID 2283010; active = hit-call score of the fitted dose curve at least 0.9, where 1 is the maximum). Put shortly: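 HepG2, transient MRTU transfection (GAL4-UAS reporters, exogenous NR-Gal4 chimeras); 24 h compound exposure; total RNA → RT-PCR → 6-FAM primer extension → HpaI digest → CE fluorescence. Positive direction vs DMSO baseline.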
Sequence of human RAR-related Orphan Receptor beta (RORb), RORB (gene 6096) (Q92753 whole entry, looked up, the tested form may be a part): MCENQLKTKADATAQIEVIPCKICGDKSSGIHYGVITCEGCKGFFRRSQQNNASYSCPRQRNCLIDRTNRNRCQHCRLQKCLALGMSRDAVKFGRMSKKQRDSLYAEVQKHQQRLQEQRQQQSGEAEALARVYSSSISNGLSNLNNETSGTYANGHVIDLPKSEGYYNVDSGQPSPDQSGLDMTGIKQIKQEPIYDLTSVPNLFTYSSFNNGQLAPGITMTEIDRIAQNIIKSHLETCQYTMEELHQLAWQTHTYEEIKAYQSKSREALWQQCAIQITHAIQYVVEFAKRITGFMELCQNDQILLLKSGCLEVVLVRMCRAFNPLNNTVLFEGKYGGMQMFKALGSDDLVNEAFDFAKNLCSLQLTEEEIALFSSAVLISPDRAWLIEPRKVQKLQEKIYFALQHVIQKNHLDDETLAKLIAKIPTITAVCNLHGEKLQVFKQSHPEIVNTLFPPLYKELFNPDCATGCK

The target in test [19] is Retinoic acid receptor alpha (Homo sapiens) (UniProt P10276). The test can be described thus: ATG_RARa_TRANS: Attagene TRANS-FACTORIAL HepG2 Assay for human Retinoic Acid Receptor alpha (RARa) (AID 2283005; active = hit-call score of the fitted dose curve at least 0.9, where 1 is the maximum). In a few lines:
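HepG2 transiently transfected with multiplex GAL4-UAS reporter units including a human RARa–GAL4 chimera; 24 h compound exposure. Reporter mRNA quantified by RT-PCR, 6-FAM labeling and capillary electrophoresis; gain of signal versus DMSO.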

Test [20] has as its target human RAR-related Orphan Receptor gamma (RORg), RORC (gene 6097) (UniProt P51449). The test can be described thus: ATG_RORg_TRANS: Attagene TRANS-FACTORIAL HepG2 Assay for human RAR-related Orphan Receptor gamma (RORg) (AID 2283011; active = hit-call score of the fitted dose curve at least 0.9, where 1 is the maximum). In a few lines: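 Chimeric RORg-Gal4 transactivation in transfected HepG2; 24 h exposure; RT-PCR/capillary electrophoresis readout of reporter mRNA, DMSO baseline.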

The structures appear in SMILES notation. Inconclusive results are not listed. Activity calls are given as the source filed them. Rule for the calls, unless noted: active = hit-call score of the fitted dose curve at least 0.9, where 1 is the maximum; inactive = score below 0.9.

Sequence of Nuclear receptor subfamily 1 group I member 2 (Homo sapiens) (O75469 whole entry, looked up, the tested form may be a part): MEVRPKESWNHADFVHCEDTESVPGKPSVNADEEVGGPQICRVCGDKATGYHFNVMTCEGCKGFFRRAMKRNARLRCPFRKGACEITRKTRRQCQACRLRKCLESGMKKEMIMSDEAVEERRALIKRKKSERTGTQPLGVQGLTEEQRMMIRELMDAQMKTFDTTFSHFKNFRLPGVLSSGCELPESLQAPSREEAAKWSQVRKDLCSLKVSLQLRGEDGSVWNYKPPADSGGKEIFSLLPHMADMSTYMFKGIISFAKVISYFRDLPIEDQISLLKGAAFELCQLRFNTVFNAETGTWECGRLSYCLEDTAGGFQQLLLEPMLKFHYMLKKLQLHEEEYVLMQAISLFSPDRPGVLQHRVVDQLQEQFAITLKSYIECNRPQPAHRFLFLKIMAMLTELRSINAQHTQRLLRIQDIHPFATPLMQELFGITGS
Sequence of Cellular tumor antigen p53 (Homo sapiens) (P04637 whole entry, looked up): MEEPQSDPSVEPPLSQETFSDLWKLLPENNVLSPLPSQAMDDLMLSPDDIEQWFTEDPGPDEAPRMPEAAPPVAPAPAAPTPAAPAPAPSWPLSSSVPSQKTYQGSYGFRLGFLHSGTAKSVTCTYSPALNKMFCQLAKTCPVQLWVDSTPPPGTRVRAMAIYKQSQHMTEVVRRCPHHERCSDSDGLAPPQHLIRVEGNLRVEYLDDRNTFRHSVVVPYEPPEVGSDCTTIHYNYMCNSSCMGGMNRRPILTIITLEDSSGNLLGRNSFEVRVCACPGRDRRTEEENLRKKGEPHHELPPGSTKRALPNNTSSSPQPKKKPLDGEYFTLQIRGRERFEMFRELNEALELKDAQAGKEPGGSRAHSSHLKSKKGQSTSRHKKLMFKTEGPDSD
Sequence of human Retinoic Acid Receptor gamma (RARg), RARG (gene 5916) (P13631 whole entry, looked up, the tested form may be a part): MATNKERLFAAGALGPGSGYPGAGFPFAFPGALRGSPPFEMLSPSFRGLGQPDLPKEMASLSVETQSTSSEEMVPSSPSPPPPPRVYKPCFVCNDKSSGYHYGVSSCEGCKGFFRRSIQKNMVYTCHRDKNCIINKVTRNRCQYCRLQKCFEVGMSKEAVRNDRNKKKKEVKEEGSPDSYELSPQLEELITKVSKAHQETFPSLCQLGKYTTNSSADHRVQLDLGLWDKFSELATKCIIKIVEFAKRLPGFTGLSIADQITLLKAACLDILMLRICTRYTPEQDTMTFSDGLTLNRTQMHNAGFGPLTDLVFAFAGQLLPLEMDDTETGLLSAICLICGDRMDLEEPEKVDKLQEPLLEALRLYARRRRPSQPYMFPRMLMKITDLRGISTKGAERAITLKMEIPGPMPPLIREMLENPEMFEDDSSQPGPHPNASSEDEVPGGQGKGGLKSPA
Sequence of human Peroxisome Proliferator-activated Receptor delta (PPARd), PPARD (gene 5467) (Q03181 whole entry, looked up, the tested form may be a part): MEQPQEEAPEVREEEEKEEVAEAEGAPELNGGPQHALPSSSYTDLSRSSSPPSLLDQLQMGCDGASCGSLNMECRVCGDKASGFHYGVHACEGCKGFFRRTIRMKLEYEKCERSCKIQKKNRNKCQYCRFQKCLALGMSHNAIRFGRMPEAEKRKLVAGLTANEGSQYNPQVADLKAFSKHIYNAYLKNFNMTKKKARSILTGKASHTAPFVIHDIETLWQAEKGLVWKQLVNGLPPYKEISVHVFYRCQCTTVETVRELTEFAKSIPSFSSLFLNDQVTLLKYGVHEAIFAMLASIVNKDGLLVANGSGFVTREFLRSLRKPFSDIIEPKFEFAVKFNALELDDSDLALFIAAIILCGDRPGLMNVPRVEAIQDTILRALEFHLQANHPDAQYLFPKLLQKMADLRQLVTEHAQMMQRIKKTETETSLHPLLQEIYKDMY
Sequence of Retinoic acid receptor alpha (Homo sapiens) (P10276 whole entry, looked up, the tested form may be a part): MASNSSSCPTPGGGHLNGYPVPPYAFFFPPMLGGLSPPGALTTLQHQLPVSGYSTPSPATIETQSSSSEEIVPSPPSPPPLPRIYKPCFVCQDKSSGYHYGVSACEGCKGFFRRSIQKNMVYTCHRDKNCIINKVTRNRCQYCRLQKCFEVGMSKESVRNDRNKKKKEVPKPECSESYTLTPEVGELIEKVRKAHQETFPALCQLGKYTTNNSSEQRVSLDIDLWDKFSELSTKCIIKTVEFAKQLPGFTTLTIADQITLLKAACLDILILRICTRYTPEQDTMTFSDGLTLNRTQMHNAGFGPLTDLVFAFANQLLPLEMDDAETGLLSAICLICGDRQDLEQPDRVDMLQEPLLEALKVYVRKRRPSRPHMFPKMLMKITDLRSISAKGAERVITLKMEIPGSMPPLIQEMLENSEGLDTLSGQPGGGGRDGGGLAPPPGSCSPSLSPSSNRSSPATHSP
Sequence of human Peroxisome Proliferator-activated Receptor alpha (PPARa), PPARA (gene 5465) (Q07869 whole entry, looked up, the tested form may be a part): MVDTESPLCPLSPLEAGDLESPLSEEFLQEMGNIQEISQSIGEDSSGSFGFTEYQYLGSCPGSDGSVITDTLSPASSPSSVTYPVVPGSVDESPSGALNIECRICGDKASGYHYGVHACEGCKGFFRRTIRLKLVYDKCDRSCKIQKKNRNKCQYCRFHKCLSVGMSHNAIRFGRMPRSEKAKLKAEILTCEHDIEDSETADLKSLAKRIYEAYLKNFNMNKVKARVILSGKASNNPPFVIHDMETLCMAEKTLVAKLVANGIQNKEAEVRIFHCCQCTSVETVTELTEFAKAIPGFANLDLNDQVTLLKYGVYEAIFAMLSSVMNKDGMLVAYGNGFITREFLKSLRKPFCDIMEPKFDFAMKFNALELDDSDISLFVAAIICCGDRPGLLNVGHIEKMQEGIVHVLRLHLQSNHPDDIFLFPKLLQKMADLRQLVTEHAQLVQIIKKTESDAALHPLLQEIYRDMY
Sequence of human RAR-related Orphan Receptor gamma (RORg), RORC (gene 6097) (P51449 whole entry, looked up, the tested form may be a part): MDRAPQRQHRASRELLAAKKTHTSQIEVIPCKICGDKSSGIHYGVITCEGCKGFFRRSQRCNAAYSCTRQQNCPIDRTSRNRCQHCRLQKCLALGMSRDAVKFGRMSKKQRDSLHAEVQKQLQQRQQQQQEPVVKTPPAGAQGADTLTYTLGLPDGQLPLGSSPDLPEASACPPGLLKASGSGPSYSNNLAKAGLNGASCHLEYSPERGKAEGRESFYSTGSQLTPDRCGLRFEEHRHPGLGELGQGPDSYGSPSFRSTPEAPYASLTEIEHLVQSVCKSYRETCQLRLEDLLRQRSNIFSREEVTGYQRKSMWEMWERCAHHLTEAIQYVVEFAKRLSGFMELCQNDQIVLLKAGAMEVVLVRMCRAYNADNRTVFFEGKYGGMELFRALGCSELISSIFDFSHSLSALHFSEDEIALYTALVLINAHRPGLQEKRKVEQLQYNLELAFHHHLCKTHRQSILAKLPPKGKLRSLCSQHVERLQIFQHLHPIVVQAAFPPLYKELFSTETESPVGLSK

Regarding `O=[N+]([O-])c1ccc(Nc2ccccc2)cc1`, the result in [1], in test [2], in test [3], in [4], in [5] and in [6] was inactive. Besides, the outcome in test [7], in test [8], in test [9], in test [10], in test [11] and in [12] was inactive. Moreover, in test [14], the molecule was classed as inactive. Also, the AC50 in test [13] is 12.3 µM (active).
`Cc1ccc(OP(=O)(Oc2ccc(C)cc2C)Oc2ccc(C)cc2C)c(C)c1`: the AC50 in test [1] is 25.9 µM (active); in [2], 12.3 µM (active); in [11], 6.87 µM (active); in [12] it was 1.3 µM (active); in test [13] it was 0.0821 µM (active). The molecule was called inactive in [3], in [4], in [5], in test [6], in test [7] and in [8]. In addition, the call in test [15], in test [10] and in test [14] was inactive.
For the molecule `COc1ccc([N+](=O)[O-])cc1O`, the molecule was called inactive in test [1], in test [2], in [3], in test [4], in test [9] and in test [15]. The call in [16], in test [12], in test [17] and in [18] was inactive.
In the case of `C[CH2][Hg][S]c1ccccc1C(=O)O`, the result in test [1], in test [4], in [9], in test [15], in [16] and in [19] was inactive. Moreover, the molecule was classed as inactive in test [13], in test [17], in test [18], in [20] and in test [14]. For the same molecule, the AC50 in test [2] is 0.3 µM (active); in test [3], 2.87 µM (active); in test [12], 3.71 µM (active).
Consider `OC(Cc1ccccc1Cl)(Cn1cncn1)C1(Cl)CC1` (stereo not drawn), for which the molecule was called inactive in test [1], in test [2], in [3], in test [5], in [7] and in [8]. Moreover, the result in test [15], in test [10], in test [16], in [19], in [11] and in test [12] was inactive. In addition, the molecule was called inactive in [17], in test [20] and in [14]. Moreover, the AC50 was 30 µM (active) in test [4], 16.5 µM (active) in [6] and 7.37 µM (active) in [13].
With `CCOP(=O)(OCC)SCCSCC`, the outcome in [1], in test [2], in test [3], in [4], in test [5] and in [6] was inactive. The outcome in test [7], in test [8], in [10], in [19], in test [11] and in [12] was inactive. In addition, the outcome in test [13], in test [17], in test [18] and in test [20] was inactive.
In the case of `O=[N+]([O-])c1cccc2ccccc12`, the molecule was classed as inactive in [1], in [3], in [4], in test [5], in test [6] and in test [7]. Besides, the outcome in [8], in test [9], in test [10], in test [11], in [12] and in test [14] was inactive. Besides, the AC50 in test [2] was 23.7 µM (active); in [13], 30.4 µM (active).
As to `CCOC(=O)C(SP(=S)(OC)OC)c1ccccc1` (stereo not drawn), the molecule was classed as inactive in test [1], in test [3], in [4], in test [5], in test [10] and in [20]. For the same molecule, the AC50 in [2] is 32 µM (active); in [6], 20 µM (active); in test [7], 25.8 µM (active); in test [8], 29.1 µM (active); in test [11], 14.9 µM (active); in test [12], 70.8 µM (active). Besides, in test [13], the AC50 was 3.52 µM (active).

In general, AC50 refers to the midpoint of the concentration-response curve, whichever way the signal moves.
